RGS7-Gao = RGS7-Galphao binding modulators, primary screen, biochemical, multiplexed bead flow cytometry; hit rate 0.35% among 220,000; actives lie on both sides; AID 1439, 2008; binding response (% of control), % at 10 µM; in the data active = binding response below about 49% or above about 150%; inconclusive = no clear call, values can overlap the other calls; inactive = in between;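 also: fluorescent Galphao held in activated GDP-AlF4 state binding bead-coupled RGS7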
RGS4-Gao reg = modulators of RGS4 binding to Galphao, primary screen, biochemical, multiplexed bead flow cytometry; Guanine nucleotide-binding protein G(o) subunit alpha (Homo sapiens), P09471; actives lie on both sides; binding response (% of control), % at 10 µM; hit rate 0.33% among 220,000; in the data active = binding response below about 49% or above about 150%; inactive = in between;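 also: fluorescent Galphao activated with aluminum fluoride binding bead-coupled RGS4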
RGS8-Gao = RGS8-Galphao binding modulators, primary screen, biochemical, multiplexed bead flow cytometry; response (percent of control binding), % at 10 µM; Guanine nucleotide-binding protein G(o) subunit alpha (Homo sapiens), P09471; actives lie on both sides; AID 1423, 2008; hit rate 0.34% among 220,000; in the data active = response below about 60% or above about 140%; inactive = in between;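 also: Galphao activated as the GDP aluminium fluoride complex binding bead-coupled RGS8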
GSH fluor = compound fluorescence on glutathione beads, profiling panel, artefact control, biophysical, 488/530 nm, flow cytometry; hit rate 0.25% among 190,000; fluorescence (KMESF) at 10 µM; AID 1776, 2009; GSH beads flow cytometry, compound fluorescence 488/530 nm; hits give high values; in the data active = fluorescence above about 89;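 also: glutathione beads carrying GST-tagged Bcl family fusion proteins plus one bare bead set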
RGS16-Gao = modulators of RGS16 binding to Galphao, primary screen, biochemical, human proteins, multiplexed bead flow cytometry; Regulator of G-protein signaling 16 (Homo sapiens) + Guanine nucleotide-binding protein …; bead-based flow cytometry RGS16-Galphao binding, fluorescence; actives lie on both sides; hit rate 0.38% among 220,000; binding response (% of control), % at 10 µM; AID 1441, 2008;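 also: Galphao activated by GDP with aluminum fluoride before binding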
Target sequence (O15492 whole entry, looked up): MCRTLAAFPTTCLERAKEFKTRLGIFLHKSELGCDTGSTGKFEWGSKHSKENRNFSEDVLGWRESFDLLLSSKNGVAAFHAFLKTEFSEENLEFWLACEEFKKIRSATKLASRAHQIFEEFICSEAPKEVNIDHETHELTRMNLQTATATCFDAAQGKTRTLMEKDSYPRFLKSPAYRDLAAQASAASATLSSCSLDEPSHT
Target sequence (P09471 whole entry, looked up): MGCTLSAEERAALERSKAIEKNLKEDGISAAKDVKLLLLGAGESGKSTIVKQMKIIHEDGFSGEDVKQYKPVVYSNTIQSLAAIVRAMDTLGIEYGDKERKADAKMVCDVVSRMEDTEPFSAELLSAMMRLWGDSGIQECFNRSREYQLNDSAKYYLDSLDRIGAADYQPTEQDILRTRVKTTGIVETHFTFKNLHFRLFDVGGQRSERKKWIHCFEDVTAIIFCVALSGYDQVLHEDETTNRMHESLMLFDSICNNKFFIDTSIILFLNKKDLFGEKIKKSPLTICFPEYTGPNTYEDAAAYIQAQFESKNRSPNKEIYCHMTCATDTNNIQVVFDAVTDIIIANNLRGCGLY
Avidin fluor = green autofluorescence of compounds with avidin beads – biophysical, 488/530 nm, flow cytometry, artefact control, profiling panel. compound fluorescence 488/530 nm; hits give high values. fluorescence (KMESF) at 10 µM. hit rate 0.38% among 220,000. AID 1775, 2009; in the data active = fluorescence above about 47
RGS-Gao = modulators of RGS–Galpha-o binding, primary screen, biochemical, multiplexed beads, flow cytometry, RGS4/7/8/16/19. hit rate 99% among 1,600. RGS4–Galpha-o binding response, % at 10 µM. multiplexed bead flow cytometry. shares compounds with RGS16-Gao;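 also: fluorescently labeled Galpha-o bound to GDP with aluminium fluoride binding biotinylated RGS beads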
Avidin counter = disruption of biotin probe capture by avidin, counter-screen for RGS protein interaction modulators, biochemical, flow cytometry, bead-based. inhibition, % at 10 µM. 1,700 tested, under 10 active. streptavidin beads, fluorescein-biotin binding. shares compounds with RGS16-Gao. AID 1783, 2009;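 active = inhibition above 50%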;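 also: median green fluorescence of gated singlet beads compared with DMSO control wells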
RGS8-Gao confirm = RGS8-Galphao binding modulators, confirmation, biochemical, multiplexed bead flow cytometry, single concentration; hit rate 3% among 1,700; shares compounds with RGS16-Gao; binding response (% of control), % at 10 µM; bead-based flow cytometry RGS8-Galphao binding, fluorescence; actives lie on both sides; AID 1836, 2009; in the data active = binding response below about 72% or above about 130%; inactive = in between;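 also: Galphao activated as GDP AlF4 complex before binding bead RGS8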
RGS7-Gao single = RGS7-Galphao binding modulators, confirmation, biochemical, multiplexed bead flow cytometry, single concentration; bead-based flow cytometry RGS7-Galphao binding; actives lie on both sides; response (percent of control binding), % at 10 µM; hit rate 7.8% among 1,700; shares compounds with RGS16-Gao; in the data active = response below about 75% or above about 130%; inactive = in between;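 also: fluorescent Galphao activated with GDP and aluminum fluoride binding bead-coupled RGS7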
RGS16-Gao conf = modulators of RGS16-Galphao protein binding, confirmation, biochemical, single concentration, multiplexed bead flow cytometry | shares compounds with RGS16-Gao | bead-based flow cytometry; actives lie on both sides | response (% of control binding), % at 10 µM | hit rate 4% among 1,700 | AID 1838, 2009; in the data active = response below about 74% or above about 130%; inactive = in between;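 also: Galphao activated as the GDP aluminium fluoride complex binding bead-coupled RGS16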
RGS4-Gao single = modulators of RGS4-Galphao protein binding, confirmation, biochemical, single concentration, multiplexed bead flow cytometry; shares compounds with RGS16-Gao; actives lie on both sides; binding response (% of control), % at 10 µM; hit rate 4% among 1,700; AID 1840, 2009; in the data active = binding response below about 74% or above about 130%; inactive = in between
RGS19-Gao single = regulators of RGS19-Galphao binding, confirmation, biochemical, single point, multiplexed bead flow cytometry; shares compounds with RGS16-Gao; bead-based flow cytometry RGS19-Galphao binding; actives lie on both sides; response (percent of control binding), % at 10 µM; hit rate 5% among 1,700; in the data active = response below about 50% or above about 160%; inactive = in between
Numbers stand for hits; 0 = inactive; ? = inconclusive; - = not tested or not shown; [ ] = dose if it differs, or a comment. Hits are enriched below; roughly 1.2% of the tested compounds scored in any of these assays. Unless noted, no rule for the calls is given here.

SMILES	RGS7-Gao	RGS4-Gao reg	RGS8-Gao	GSH fluor	RGS16-Gao	Avidin fluor	Avidin counter	RGS8-Gao confirm	RGS7-Gao single	RGS16-Gao conf	RGS4-Gao single	RGS19-Gao single	others
COc1ccc(OCC(O)CNC(=O)c2c(-c3ccccc3)noc2C)cc1 (stereo unspecified)	?	0	0	-	0	0	-	-	-	-	-	-
O=C(CN1CCN(C/C=C/c2ccccc2)CC1)NC(=O)NC1CCCCC1	0	0	0	0	0	0	-	-	-	-	-	-
CCOc1ccc(-n2c(-c3ccccc3)c[n+]3c2CCC3)cc1	?	0	0	0	0	0	-	-	-	-	-	-
ClCC1=Nc2cccc3cccc(c23)N1	?	0	0	-	0	0	-	-	-	-	-	-
CC1=C[C@H]2OC(=O)[C@@H](C)[C@H]2C[C@@H]2[C@H]1C[C@@H](O)[C@@]2(C)O	?	0	0	-	0	0	-	-	-	-	-	-
C#Cc1ccc([C@@H]2C=C(C(=O)Nc3ccccc3)O[C@H](OCC)[C@H]2CCCO)cc1	11.5	21.9	17.5	0	10.9	0	0	0	0	0	0	0
COc1ccc(NC2(c3ccc(Cl)cc3)C(=O)c3ccccc3C2=O)cc1	0	0	0	0	0	0	-	-	-	-	-	-
O=C(Cc1ccc(Cl)cc1)NNC(=S)NC(=O)c1cccnc1	0	0	0	0	0	0	-	-	-	-	-	-
COc1ccccc1CNC(=O)CCSCc1cccc(Cl)c1	0	0	145.8[activator]	0	0	0	0	0	0	0	0	0	RGS-Gao=98.6
O=C(Nc1cnccn1)Nc1ccc(Cl)cc1Cl	-	-	-	0	-	-	0	0	0	0	0	0
Cc1nc(SCc2nc3ccccc3[nH]2)c2oc3ccccc3c2n1	167[activator]	0	0	0	0	133	-	-	-	-	-	-	RGS-Gao=128
CCOC(=O)C1=NN(c2cccc(C)c2)C2(S1)SC(C(C)=O)=C(C)N2c1ccccc1 (stereo unspecified)	-	-	-	0	-	-	0	0	0	0	0	0
COc1ccc2c(c1OC)C(=O)N1N=C(c3ccc(F)cc3)CC21 (stereo unspecified)	0	0	0	0	0	0	-	-	-	-	-	-

Bioassay records deposited in PubChem by NMMLSC.
